Measurements taken from ChEMBL document CHEMBL3988442, “University of Dundee, Small-Polar-MMV Screening Library” (2021).

Key:
[1] = target: T1, Aspartate--tRNA(Asp/Asn) ligase (Mycobacterium tuberculosis (strain ATCC 25618 / H37Rv)) (UniProt P9WFW3); assay: Assay for Asp RNA synthetase-1 from Mycobacterium tuberculosis; format: functional; design: scale not given: direction of the effect not stated beside the values; conditions: 30 µM; note: in the data most compounds retested in dose-response had high values
T1 sequence (whole entry): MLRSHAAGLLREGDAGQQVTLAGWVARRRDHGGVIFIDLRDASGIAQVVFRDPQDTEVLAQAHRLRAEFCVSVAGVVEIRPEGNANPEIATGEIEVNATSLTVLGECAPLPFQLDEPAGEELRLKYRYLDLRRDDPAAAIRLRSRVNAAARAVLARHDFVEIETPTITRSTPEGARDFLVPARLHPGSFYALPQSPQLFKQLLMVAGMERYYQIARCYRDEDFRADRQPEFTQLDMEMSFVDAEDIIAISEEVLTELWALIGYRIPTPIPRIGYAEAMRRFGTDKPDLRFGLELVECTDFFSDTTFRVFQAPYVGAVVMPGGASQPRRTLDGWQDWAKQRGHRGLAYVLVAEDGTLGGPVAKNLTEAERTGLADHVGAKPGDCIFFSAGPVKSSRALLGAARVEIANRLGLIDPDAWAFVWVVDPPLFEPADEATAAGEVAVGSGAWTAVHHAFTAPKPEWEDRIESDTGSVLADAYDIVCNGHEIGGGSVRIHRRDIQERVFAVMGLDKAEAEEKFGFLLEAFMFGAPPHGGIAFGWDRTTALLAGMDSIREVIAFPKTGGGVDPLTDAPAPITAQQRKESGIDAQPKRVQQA

[2] = target: Shiga toxin 2 (Escherichia coli O157:H7) (UniProt P09385+P09386); assay: E. coli 0.157:H7 Shiga Toxin SOP - stx2 screening assay; format: functional; design: scale not given: direction of the effect not stated beside the values; conditions: 30 µM

| SMILES | Percent Effect [1] [%] | Percent Effect [2] [%] |
| --- | --- | --- |
| COc1cccc(C2CC(=O)Nc3nc(N)sc32)c1OC (centres undefined) | 65.3 | -20 |
| CCc1nccn1C1CCCN(C(=O)c2cn3cccnc3n2)C1 (centres undefined) | -1.08 | 5.72 |
| N#CC1(C(=O)N2CCN(Cc3cscn3)CC2)CCCC1 | -0.171 | 9.21 |
| CCc1nc(C2CCCN2C(=O)c2ccc3c(c2)nc(C)n3C)no1 (centres undefined) | -0.367 | 2.43 |
| CCNC(=O)N1CCC2(C1)c1ccccc1S(=O)(=O)N2CCC(C)C (centres undefined) | -0.553 | -1.22 |
| Cc1cnn(CC2CCCN2C(=O)c2cc(Cl)ccc2F)c1 (centres undefined) | 1.32 | -18.5 |
| N#Cc1ccccc1N1CCCN(C(=O)CCc2nccs2)CC1 | -8.37 | 9.06 |
| CCN1CCCC1CN(CCN(C)C)S(=O)(=O)c1ccc(C#N)cc1 (centres undefined) | -3.16 | -8.05 |
| CC(C)c1noc(CCCC(=O)N2CCC(Cc3cccnc3)CC2)n1 | -0.0571 | 0.87 |
| COc1c(CNCc2cccc(CS(C)(=O)=O)c2)c(C)nn1C | 1.7 | 20.4 |
| CC(C)CCC(C)NC(=O)c1ccc(OCC(N)=O)cc1 (centres undefined) | 2.49 | -8.96 |
| Cc1nc(C)c(CNC(=O)NC(c2nnc3n2CCC3)C(C)C)s1 (centres undefined) | 0.0985 | -7.7 |
| CS(=O)(=O)NC1CCCN(C(=O)NCc2cc[nH]n2)C1 (centres undefined) | -0.0288 | 2.05 |
| COCC1CN(C(=O)C2=CCCCC2)Cc2cnn(CC3CC3)c21 (centres undefined) | 0.918 | -7.05 |
| CO[C@H]1CCN(c2ncccn2)[C@H]1Cc1ccccc1 | 1.75 | -19.4 |
| CCN(CC1CCOC1)C(=O)c1cccnc1N1CCOCC1 (centres undefined) | -1.66 | 25.6 |
| CC(=O)Nc1nc(C(=O)N2CCCC2c2noc(C)n2)cs1 (centres undefined) | 0.425 | -22.5 |
